From PubChem BioAssay (Tox21) come the findings set out here.

Assay [1] in a line: Nuclear factor erythroid 2-related factor 2/antioxidant responsive element (Nrf2/ARE) small molecule agonists: qHTS cell viability counter screen in human keratinocytes (AID 1919968; active = well fitted cell-killing curve with a large enough effect in the repeat runs; also: nearly all actives have a fitted effect of over 55% in size). To be noted: KeratinoSens HaCaT ARE cells viability, CellTiter-Fluor, 24 h; series mostly up to 92.4 µM. Put shortly: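 Cells of the KeratinoSens line were plated at 1,500 per well and left for 5 h before compound transfer from DMSO stocks. After a 23 h incubation (37 C, 5% CO2), CellTiter-Fluor was added. Signal was taken as fluorescence intensity 1 h later.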

A short description of assay [2]: Nuclear factor erythroid 2-related factor 2/antioxidant responsive element (Nrf2/ARE) small molecule agonists: luciferase reporter gene qHTS assay in human keratinocytes (AID 1919969). Also: nearly all actives have a fitted effect of over 35% in size. The settings on record: KeratinoSens HaCaT ARE-luciferase, luminescence, 24 h; series mostly up to 92.4 µM.
For assay [3], the target named is Gonadotropin-releasing hormone receptor (Homo sapiens) (UniProt P30968). Put plainly: Human gonadotropin-releasing hormone receptor (GnRHR) small molecule agonists, calcium flux assay in GnRHR-HEK293 cells (AID 1920063). Also: nearly all actives have a fitted effect of over 35% in size. The settings on record: calcium flux fluorescence, agonist mode; series mostly up to 57.6 µM. The method in brief:
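Compounds dissolved in DMSO are pin-transferred onto dye-loaded GnRHR-HEK293 cells, which were seeded 18 h before at 37 C/5% CO2. Calcium signal is read as fluorescence intensity at 1 s intervals for 3 min.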
In general terms: Calcium assays in cells follow changes in intracellular calcium, usually with a dye or a luminescent sensor.

Assay [4] in a line: G protein-coupled receptor (GPCR) small molecule agonists, calcium flux assay: HEK293 wild type cell line counter screen (AID 1920065). To be noted: HEK293 WT calcium flux, fluorescence, agonist mode; series mostly up to 57.6 µM. Put shortly:
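Tox21 10K compounds, 15 concentrations each in triplicate, pin-transferred in DMSO onto dye-loaded cells; kinetic read at 480/540 nm for 3 min, 1 s intervals.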

Assay [5] is described as follows: p53 small molecule agonists, cell-based qHTS assay with rat liver microsomes (AID 1963578). The settings on record: HCT-116 p53RE-bla, beta-lactamase ratio, 16 h; series mostly up to 66 µM. The method in brief:
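Compound in DMSO added to p53RE-bla cells 5 h post-plating; rat microsomes/NADPH 0.5 mg/mL final; 16 h, 37 C; LiveBLAzer 2 h RT.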
On the technique in general: Quantitative high-throughput screening tests each substance at several concentrations.

Assay [6] can be described thus: p53 small molecule agonists, cell-based qHTS assay with human liver microsomes: qHTS cell viability counter screen (AID 1963579). Also: nearly all actives have a fitted effect of over 45% in size. To be noted: p53RE-bla HCT-116 viability, ATP luminescence, 16 h, HLM; series mostly up to 66 µM. Put shortly:
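HLM-supplemented (0.5 mg/mL final) and NADPH-supplemented (0.5 mg/mL final) p53RE-bla cultures, 4,000 cells per well, were dosed with compounds in DMSO for 16 h at 37 C; luminescent ATP detection (CellTiter-Glo, 30 min, room temperature) quantified surviving cells.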

Assay [7] is described as follows: p53 small molecule agonists, cell-based qHTS assay with rat liver microsomes: qHTS cell viability counter screen (AID 1963580). Also: nearly all actives have a fitted effect of over 45% in size. To be noted: p53RE-bla HCT-116 + rat microsomes, ATP viability, 16 h; series mostly up to 66 µM. The method in brief: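 Counter screen for cytotoxicity under metabolic activation: rat liver microsomes and NADPH, 0.5 mg/mL final each, added with compounds to p53RE-bla HCT-116 cells; 16 h at 37 C, then ATP luminescence read.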

Assay [8] in a line: p53 small molecule agonists, cell-based qHTS assay: qHTS cell viability counter screen (AID 1963581). Also: nearly all actives have a fitted effect of over 45% in size. The settings on record: p53RE-bla HCT-116 viability, ATP luminescence, 16 h; series mostly up to 66 µM. The method in brief: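 ATP content measured by luminescence in HCT-116 p53RE-bla cells treated 16 h at 37 C, same wells as the reporter screen.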
Assay [9] is described as follows: p53 small molecule agonists, cell-based qHTS assay (AID 1963582; active = well fitted activation curve with a large enough effect in the signal ratio in the repeat runs, not every such curve was filed as active; the % refers to the signal ratio). The settings on record: HCT-116 p53RE-bla reporter, beta-lactamase FRET ratio, 16 h; series mostly up to 66 µM. Put shortly:
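16 h compound exposure (37 C) of p53 response element–bla cells, preceded by 5 h recovery at 37 C/5% CO2; read-out via LiveBLAzer B/G FRET substrate, 2 h RT, fluorescence intensity.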

For assay [10], the target named is 5-hydroxytryptamine receptor 2A (Homo sapiens) (UniProt P28223). Put plainly: 5-hydroxytryptamine receptor 2A (HTR2A) small molecule antagonists, cell-based qHTS assay (AID 1963586). Also: nearly all actives have a fitted effect of over 45% in size. The settings on record: HTR2A-CHO cells, DOI-induced calcium flux, fluorescence; series mostly up to 61.5 µM. Put shortly:
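CHO cells stably expressing human HTR2A were plated for 18 h at 37 C, then loaded with calcium dye for 1 h. Compounds were preincubated 5 min at room temperature before DOI (4 nM solution) was added. Kinetic fluorescence was read for 3 min.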

Assay [11] addresses Muscarinic acetylcholine receptor M1 (Homo sapiens) (UniProt P11229). Briefly: Cholinergic receptor muscarinic 1 (CHRM1) small molecule agonists, cell-based qHTS assay (AID 1963589). Also: nearly all actives have a fitted effect of over 35% in size. The settings on record: CHRM1-CHO cells, agonist mode, calcium flux fluorescence; series mostly up to 76.8 µM. Put shortly:
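Homogeneous fluorescence calcium flux, agonist mode. Human M1-expressing CHO cells; compound dosed at 15 concentrations, three independent runs; signal sampled every 1 sec.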

The nature of assay [12]: cAMP Responsive Elements (CRE) small molecule antagonists, cell-based qHTS assay (AID 1963591; active = well fitted inhibition curve with a large enough effect in the signal ratio in the repeat runs, not every such curve was filed as active; the % refers to the signal ratio). To be noted: CRE-bla HEK293T, beta-lactamase FRET ratio; series mostly up to 92.4 µM. Put shortly:
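First, CRE-bla HEK293T cells settled 18 h at 37 C. Next, compound and 0.25 uM final NKH477 were applied for 3 h. Last, LiveBLAzer B/G substrate was loaded for 2 h at room temperature.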

Assay [13] addresses Beta-2 adrenergic receptor (Homo sapiens) (UniProt P07550). Briefly: Adrenergic beta2 receptor (ADRB2) small molecule antagonists, cell-based qHTS assay (AID 1963592). Also: nearly all actives have a fitted effect of over 50% in size. Also: potency is read from the fitted curve at half-maximal effect. The settings on record: CHO-ADRB2 cells, isoproterenol-stimulated cAMP HTRF ratio, 0.5 h; series mostly up to 92.4 µM. The method in brief:
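Assay format: CHO-ADRB2 cells, 18-20hr seeding at 37C/5% CO2, then compound plus 1nM isoproterenol agonist mix for 0.5hr RT. Homogeneous time-resolved fluorescence cAMP detection after 1hr, expressed as 665/615 nm ratio.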

The target in assay [14] is D(2) dopamine receptor (Homo sapiens) (UniProt P14416). Briefly: Dopamine D2 receptor (DRD2) small molecule agonists, cell-based qHTS assay (AID 1963594). Also: nearly all actives have a fitted effect of over 35% in size. To be noted: HEK293-DRD2 cAMP HTRF, agonist mode, 30 min; series mostly up to 92.4 µM. Put shortly:
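HEK293 cells stably expressing DRD2 were cultured 24 h at 37 C, then given Ro20-1724 (0.1 mM final) and compounds for 10 min at room temperature. NKH477 (200nM) was then added for 30 min. cAMP was read by HTRF.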

The target is the same in assay [15]. Briefly: Dopamine D2 receptor (DRD2) small molecule antagonists, cell-based qHTS assay (AID 1963595; active = well fitted inhibition curve with a large enough effect in the signal ratio in the repeat runs, with a control signal flat; the % refers to the signal ratio). The settings on record: HEK293-DRD2 cAMP HTRF antagonist mode; series mostly up to 92.4 µM. Put shortly: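 Human DRD2 antagonist qHTS measuring cAMP by HTRF. The cells are exposed to compound for 10 min, then to NKH477 (200 nM) and quinpirole (12 nM) for 30 min at RT, with Ro20-1724 (0.1 mM) present throughout.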

In assay [16] the target is 5-hydroxytryptamine receptor 2A (Homo sapiens) (UniProt P28223). Briefly: 5-hydroxytryptamine receptor 2A (HTR2A) small molecule agonists, cell-based qHTS assay (AID 1963587). Also: nearly all actives have a fitted effect of over 30% in size. The settings on record: HTR2A-CHO cells, calcium flux fluorescence, agonist mode; series mostly up to 76.8 µM. Put shortly:
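HTR2A-CHO cells, plated 18 h at 37 C/5% CO2, dye-loaded 1 h at 37 C; compounds in DMSO added by pin tool (agonist mode). Intracellular calcium flux read as kinetic fluorescence on FDSS over 2 min at 1 s intervals.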

For assay [17], the target named is Muscarinic acetylcholine receptor M1 (Homo sapiens) (UniProt P11229). Briefly: Cholinergic receptor muscarinic 1 (CHRM1) small molecule antagonists, cell-based qHTS assay (AID 1963588). Also: nearly all actives have a fitted effect of over 40% in size. Also: potency is read from the fitted curve at half-maximal effect. The settings on record: CHRM1-CHO antagonist mode, calcium flux fluorescence; series mostly up to 61.5 µM. The method in brief:
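Compounds were tested at 15 concentrations in three independent runs. Dye-loaded CHRM1-CHO cells were exposed 5 min at room temperature before stimulation by acetylcholine added at 50nM. Intracellular calcium was read kinetically on FDSS for 3 min.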

A short description of assay [18]: cAMP Responsive Elements (CRE) small molecule agonists, cell-based qHTS assay (AID 1963590). The settings on record: CRE-bla HEK293T, beta-lactamase FRET ratio, 3 h; series mostly up to 92.4 µM. The method in brief: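 HEK 293T cells stably bearing CRE-bla were plated at 2,000 cells per well and rested 18 h. Compounds, positive controls or DMSO were added for 3 h at 37 C. LiveBLAzer B/G substrate was then loaded for 2 h at room temperature.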

The structures appear in SMILES notation. Values without a mark were called inactive. Records with an inconclusive call do not appear. Activity calls are given as the source filed them. Unless noted, calls follow the shape of the full dose curve.
% is scaled to controls: 0 for no effect and ±100 for the full control effect.

Sequence of 5-hydroxytryptamine receptor 2A (Homo sapiens) (P28223 whole entry, looked up): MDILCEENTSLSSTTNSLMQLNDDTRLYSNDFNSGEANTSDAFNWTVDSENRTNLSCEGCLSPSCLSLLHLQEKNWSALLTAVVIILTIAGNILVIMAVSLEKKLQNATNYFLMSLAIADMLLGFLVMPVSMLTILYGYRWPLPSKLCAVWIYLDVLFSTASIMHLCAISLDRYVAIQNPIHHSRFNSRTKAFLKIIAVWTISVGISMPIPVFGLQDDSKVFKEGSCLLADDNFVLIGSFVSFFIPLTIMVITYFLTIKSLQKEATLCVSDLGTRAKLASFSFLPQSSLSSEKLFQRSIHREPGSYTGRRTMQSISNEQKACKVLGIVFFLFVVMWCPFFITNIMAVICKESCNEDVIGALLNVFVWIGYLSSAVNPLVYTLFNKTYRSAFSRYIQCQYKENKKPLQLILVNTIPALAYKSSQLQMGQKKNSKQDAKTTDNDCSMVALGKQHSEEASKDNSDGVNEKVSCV
Sequence of D(2) dopamine receptor (Homo sapiens) (P14416 whole entry, looked up): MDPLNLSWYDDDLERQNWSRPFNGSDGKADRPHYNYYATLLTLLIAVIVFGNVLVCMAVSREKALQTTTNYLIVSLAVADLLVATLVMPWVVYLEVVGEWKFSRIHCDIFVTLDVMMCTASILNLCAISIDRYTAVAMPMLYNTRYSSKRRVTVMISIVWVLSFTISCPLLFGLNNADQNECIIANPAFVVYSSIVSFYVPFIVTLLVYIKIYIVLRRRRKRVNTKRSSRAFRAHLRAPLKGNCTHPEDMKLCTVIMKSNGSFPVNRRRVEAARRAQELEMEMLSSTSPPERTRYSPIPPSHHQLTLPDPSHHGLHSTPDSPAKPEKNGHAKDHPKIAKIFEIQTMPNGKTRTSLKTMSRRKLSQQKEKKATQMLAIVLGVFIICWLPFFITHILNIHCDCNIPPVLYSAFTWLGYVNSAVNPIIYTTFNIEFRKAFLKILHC
Sequence of Gonadotropin-releasing hormone receptor (Homo sapiens) (P30968 whole entry, looked up): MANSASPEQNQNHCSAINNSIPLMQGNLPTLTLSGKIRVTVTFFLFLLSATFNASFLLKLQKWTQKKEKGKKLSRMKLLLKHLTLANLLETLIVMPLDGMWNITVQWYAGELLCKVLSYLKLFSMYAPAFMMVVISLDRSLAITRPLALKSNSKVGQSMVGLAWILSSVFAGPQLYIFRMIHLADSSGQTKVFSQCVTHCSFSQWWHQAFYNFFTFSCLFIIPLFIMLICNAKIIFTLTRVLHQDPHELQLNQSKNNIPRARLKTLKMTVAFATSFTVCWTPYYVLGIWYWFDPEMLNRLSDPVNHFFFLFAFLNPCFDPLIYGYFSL
Sequence of Beta-2 adrenergic receptor (Homo sapiens) (P07550 whole entry, looked up): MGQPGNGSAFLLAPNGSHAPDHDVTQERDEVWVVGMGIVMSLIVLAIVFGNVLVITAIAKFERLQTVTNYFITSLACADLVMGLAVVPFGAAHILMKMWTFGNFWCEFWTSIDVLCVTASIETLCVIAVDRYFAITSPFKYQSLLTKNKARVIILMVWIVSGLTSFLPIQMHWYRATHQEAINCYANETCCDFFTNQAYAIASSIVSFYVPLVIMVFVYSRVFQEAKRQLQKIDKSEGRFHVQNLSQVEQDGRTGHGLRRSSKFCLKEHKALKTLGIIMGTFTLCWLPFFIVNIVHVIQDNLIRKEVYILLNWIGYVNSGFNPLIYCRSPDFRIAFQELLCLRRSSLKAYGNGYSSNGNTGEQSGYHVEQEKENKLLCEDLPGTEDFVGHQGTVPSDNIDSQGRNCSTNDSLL
Sequence of Muscarinic acetylcholine receptor M1 (Homo sapiens) (P11229 whole entry, looked up): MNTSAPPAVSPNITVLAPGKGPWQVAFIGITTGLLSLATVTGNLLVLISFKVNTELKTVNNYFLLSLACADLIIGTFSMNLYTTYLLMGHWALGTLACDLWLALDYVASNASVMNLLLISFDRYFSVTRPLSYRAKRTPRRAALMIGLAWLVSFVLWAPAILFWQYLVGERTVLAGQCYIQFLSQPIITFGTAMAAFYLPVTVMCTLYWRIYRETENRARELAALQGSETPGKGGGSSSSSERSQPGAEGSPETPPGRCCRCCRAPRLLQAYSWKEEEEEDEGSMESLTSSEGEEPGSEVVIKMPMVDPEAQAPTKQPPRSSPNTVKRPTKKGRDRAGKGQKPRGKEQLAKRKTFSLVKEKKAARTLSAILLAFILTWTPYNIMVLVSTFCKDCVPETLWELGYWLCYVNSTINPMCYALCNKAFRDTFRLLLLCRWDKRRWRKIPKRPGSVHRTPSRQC

Consider `CCOC(=O)C1CC(=O)C(=C(O)C2CC2)C(=O)C1` (centres undefined), for which the Potency result in assay [1], in assay [2], in assay [3], in assay [5], in assay [6] and in [7] was “inactive” each time. In addition, the Potency entry in [8], in assay [9], in assay [10], in [11], in [12] and in assay [13] was “inactive” in each case. Also, the Potency result in [14] and in [15] was “inactive” in each case. For the same compound, the outcome in assay [4] was inactive.

Turning to `C=CC(C)(O)CCCC(C)CCCC(C)CCCC(C)C` (centres undefined), the Potency entry in assay [1], in [2], in assay [3], in assay [5], in assay [6] and in [8] was “inactive” each time. Moreover, the Potency result in assay [9], in [10], in [16], in assay [17], in assay [11] and in assay [18] was “inactive” in each case. The Potency entry in assay [13], in [14] and in assay [15] was “inactive” throughout. Also, in assay [4], the outcome was inactive.

On to `CN1CCN(CC(=O)N2c3ccccc3C(=O)Nc3cccnc32)CC1`, for which the activity change, negative = cytotoxicity is 0.0434% [at 8.39 µM] in [1], 5.54% [at 5.99 µM] in assay [6], 1.67% [at 5.99 µM] in [7] and 22.9% [at 5.99 µM] in assay [8]. Besides, the activity, positive = activation in assay [2] was -1.98% [at 8.39 µM]. The activity change in assay [3] was -0.376% [at 5.22 µM, active compounds read high]. Also, the activation in assay [4] is -0.198% [at 5.23 µM]; in assay [5], 0.0177% [at 5.99 µM]; in assay [9], -1.98% [at 5.99 µM]; in assay [16], 0.502% [at 7.02 µM]; in assay [18], -0.47% [at 8.39 µM]; in [14], -0.938% [at 8.39 µM]. In addition, the activity, negative = inhibition in [10] is 57.8% [at 5.62 µM]. Moreover, the activity change, negative = inhibition was -9.03% [at 8.39 µM] in assay [12], -1.73% [at 8.39 µM] in [13] and 3.87% [at 8.38 µM] in assay [15].

As for `COc1ccccc1N1CCN(CCCNc2cc(=O)n(C)c(=O)n2C)CC1`, the Potency entry in assay [1], in [2], in assay [3], in assay [5], in [6] and in assay [7] was “inactive” in each case. The Potency entry in [8], in [9], in assay [10], in assay [16], in assay [11] and in assay [18] was “inactive” each time. Further, the Potency result in [12] and in [15] was “inactive” each time. The result in [4] was inactive. For the same compound, the Potency in assay [17] was 10.3 µM (active); in assay [13], 13.3 µM (active).
